KB-V1 cytotox – qHTS assay for MDR1-selective chemotherapeutics: Primary screen using the drug-selected MDR subline cells KB-V1 | KB-V1 MDR cells viability, CellTiter-Glo, 72 h | Potency, µM (top dose mostly 46.1 µM), actives largely listed as cytotoxic | hit rate 3.4% among 400,000; also: potency is read from the fitted curve at half-maximal effect; % is scaled to controls: 0 for no effect and ±100 for the full control effect; nearly all actives have a fitted effect of over 60% in size
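Cytotoxicity toward P-gp-expressing KB-V1 cells was determined as loss of CellTiter-Glo luminescence after 72 h at 37 degrees C. Compounds were tested in quantitative HTS format across a concentration range, with curves fitted to normalized data.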
MCF10A rerep – A quantitative high throughput screen for small molecules that induce DNA re-replication in MCF 10a normal breast cells. MCF 10A DNA re-replication, Hoechst nuclear intensity, 48 h. hit rate 2.9% among 350,000. Potency, µM (doses to about 46.1 µM), inactives show top-dose activity, positive = re-replication, usual class: activators; also: potency is read from the fitted curve at half-maximal effect; % of control where 0% means no effect; nearly all actives have a fitted effect of over 50% in size
IL1B secr inh – qHTS for Inhibitors of Inflammasome Signaling: IL-1-beta AlphaLISA Primary Screen; THP-1 LPS/ATP IL-1B secretion, AlphaLISA, 16 h; hits give low values; activity change, % at 57.5 µM; hit rate 4.7% among 360,000; AID 743279, 2014; in the data active = activity change below about -50%; inconclusive = mostly about -30% to -49%; also: % is scaled to controls: 0 for no effect and ±100 for the full control effect
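Secreted IL-1B measured by AlphaLISA bead assay after 16 h compound exposure of THP-1 cells; compounds (final up to 57.5 uM) added 1 h before LPS (250 ng/mL) and ATP (1.25 mM) stimulation; lower signal means less secretion.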
KB-3-1 tox – qHTS assay for MDR1-selective chemotherapeutics: Primary screen using the parental adenocarcinoma cell KB-3-1; KB-3-1 viability, CellTiter-Glo ATP luminescence, 72 h; Potency, µM (titrated, usually from 46.1 µM), most hits filed as cytotoxic; hit rate 1.4% among 400,000; AID 1347075, 2019; also: potency is read from the fitted curve at half-maximal effect; % is scaled to controls: 0 for no effect and ±100 for the full control effect; nearly all actives have a fitted effect of over 60% in size
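KB-3-1 parental drug-naive adenocarcinoma cells in DMEM/10% FBS, incubated 72 h at 37 C with pin-transferred compounds across a concentration series. Viability by CellTiter-Glo luminescence; concentration-response curves fitted after normalization.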
SW480 rerep – A quantitative high throughput screen for small molecules that induce DNA re-replication in SW480 colon adenocarcinoma cells; SW480 DNA re-replication, Hoechst DNA content imaging, 48 h; Potency, µM (top dose mostly 46.1 µM), without a hit: at the highest dose re-replication activation, hits mostly activators; hit rate 1.8% among 340,000; AID 624297, 2012; also: potency is read from the fitted curve at half-maximal effect; % of control where 0% means no effect; nearly all actives have a fitted effect of over 55% in size
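Per well, 250 cells were exposed to pinned compound for 48 hr. Nuclear DNA was visualised with Hoechst (40 min, 37 C) and total object intensity recorded by fluorescence scanning.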
* marks the source's active call; other numbers are inactive results; i = inactive; ? = inconclusive; · = no result shown; [ ] = another dose, or the depositor's remark. Hits are enriched below; roughly 9.9% of the tested compounds scored in any of these assays. Unless noted, calls follow the shape of the dose curve; as a rule, active = well fitted curve in the direction sought with a large enough effect; inconclusive = small, poorly fitted or top-dose-only effect, or another doubt; inactive = no such curve, though single readings can be large; an effect the other way counts as inactive or inconclusive.

SMILES	KB-V1 cytotox	MCF10A rerep	IL1B secr inh	KB-3-1 tox	SW480 rerep
CCc1ccc2c(Cl)c(C(=O)N/N=C/c3c[nH]c4ccccc34)sc2c1	?	?	-50*	?	?
COc1ccc(N2CCN(C(=O)CSc3nnc4c(C)cc5cc(C)ccc5n34)CC2)cc1	5.8µM*	-3%	-15	i	-5%
Cc1ccc(C(=O)N/N=C2\CCc3ccccc32)c(C)c1	23µM*	2%	-5	i	1%
C(=N\Nc1nc(Nc2ccccc2)nc(Nc2ccccc2)n1)/c1cccnc1	i	?	-13	?	-4%
Cc1ccc(NC(=O)CC2Nc3ccccc3NC2=O)cc1C (stereo not given)	i	·	·	i	·
O=C(Cc1ccc(S(=O)(=O)N2CCOCC2)s1)OCc1ccc(Cl)cc1	i	?	27	i	-5%
CC(=O)NC(=C(Cl)Cl)S(=O)(=O)c1ccccc1	?	13µM*	-100*	?	12µM*
O=C(C(=Cc1ccccc1)CN1CCCCC1)c1ccccc1	?	0.65µM*	-104*	5.2µM*	2.9µM*
CCCc1nc2ccc(C)cn2c1Cc1ccc(C)cc1	i	·	-4	i	·
CCC(C)(C)n1nnnc1C(c1cc2cc(C)cc(C)c2[nH]c1=O)N1CCCC1 (stereo not given)	i	?	-51*	i	22%
Cc1cc2c(cc3c(=O)n(CC(=O)NCCCN4CC(C)CC(C)C4)ncn32)s1 (stereo not given)	?	?	?	i	24%
Cc1nn(C(=O)c2ccc(Br)cc2)c(C)c1S(=O)(=O)N1CCOCC1	i	·	·	i	·
C=CCn1c(SCC(=O)c2ccccc2)nnc1-c1ccc2c(c1)OCO2	21µM*	?	0	i	?
O=C(Nc1ccc(OC(F)F)c(Cl)c1)C(c1ccccc1)c1ccccc1	?	2.3µM*	-62*	?	17%
CN1C(=O)C(CC(=O)NCC2CCCCC2)SC1=Nc1ccccc1 (stereo not given)	i	9%	?	i	?
O=C(c1ccc(-n2c(SCc3cc(F)ccc3F)nc3ccccc3c2=O)cc1)N1CCOCC1	0.65µM*	10%	5	?	?
Cc1ccc(C(=O)/C=C/c2ccccc2)o1	?	?	?	?	5%
Cc1cccc(/C=C2\Oc3cc(OS(C)(=O)=O)ccc3C2=O)c1	i	27%	-56*	i	0%
C/C=C1\COC(C(=O)NCCN2CCCC2)(C(F)(F)F)C=C1C=C1CCCCC1 (stereo not given)	i	6.5µM*	-78*	i	?
Cc1c(C(=O)NCc2ccccc2C(F)(F)F)sc(=O)n1Cc1ccc(F)cc1	?	·	-18	i	·
CSc1nc2nc3c(cn2n1)C(=O)CC(c1ccccc1)C3 (stereo not given)	13µM*	-1%	-19	i	-11%
CCOC(=O)c1c(NC(=O)c2cc3ccccc3c(=O)o2)sc2c1CCCC2	i	·	·	i	·
Cc1ccc(NC(=O)NNS(=O)(=O)c2ccc(Br)cc2)cc1	i	-1%	-1	i	-2%
Cn1c(=O)c2c(nc(NCCCN3CCOCC3)n2Cc2ccc(Cl)cc2)n(C)c1=O	i	0%	-25	i	0%
CCOC(=O)NNc1ccc2nonc2c1[N+](=O)[O-]	i	12%	-77*	?	23µM*
O=C(CNS(=O)(=O)c1ccc(F)cc1)N1CCCC1	i	?	1	i	19%
